{"source": "PubChem BioAssay (NCATS)", "note": "Inconclusive results are not listed. Calls of active or inactive are those of the source. The call rests on the fitted dose curve; in most records, active means well fitted cell-killing curve with a large enough effect; inconclusive means small, poorly fitted or top-dose-only effect, or effect the other way; inactive means no such curve, though single readings can be large or run the other way. Potency means the concentration at half of the fitted maximal effect."}
{"assay": "Quantitative High-Throughput drug screen in 47 multiple myeloma cell lines against the NCATS MIPE library collection: ARD_JJKsccE7 cell viability assay (AID 1918929;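 on viability: 100% = DMSO-only wells and 0% = media-only wells without cells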)", "conditions": "ARD myeloma cell line viability, CellTiter-Glo, 48 h; series mostly up to 45.8 µM; viability: at the top concentration", "procedure,_shortened": "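Steps: seed 500 cells per well; pin-transfer MIPE 4.0 library; incubate 48 h at 37C, 5% CO2, humidified; add CellTiter-Glo, 5 min room temperature; read luminescence.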"}
{"smiles": "COc1ccc(C=CC(=O)Nc2ccccc2C(=O)O)cc1OC", "viability": "118% (inactive)"}
{"smiles": "CO[C@@H]1C(N(C)C(=O)c2ccccc2)C[C@H]2O[C@]1(C)n1c3ccccc3c3c4c(c5c6ccccc6n2c5c31)C(=O)NC4=O", "note": "(stereo partly specified)", "Potency": "1.87 µM (active)"}
{"smiles": "Nc1ccn([C@@H]2O[C@H](CO)[C@@H](O)[C@H]2O)c(=O)n1", "viability": "87.6% (inactive)"}
{"smiles": "CN(C)c1ccccc1CN1CCCN(Cc2ccccc2N(C)C)C1c1ccncc1", "Potency": "18.7 µM (active)"}
{"assay": "Quantitative High-Throughput drug screen in 47 multiple myeloma cell lines against the NCATS MIPE library collection: Karpas620_DSMZ cell viability assay (AID 1918959); further: nearly all actives have a fitted effect of over 30% in size;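 on viability (% of DMSO): 100% = DMSO-only wells and 0% = cell-free media-only wells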", "conditions": "Karpas620 myeloma viability, CellTiter-Glo ATP luminescence, 48 h; series mostly up to 45.8 µM; viability (% of DMSO): at the top concentration", "procedure,_shortened": "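qHTS of the MIPE 4.0 collection: 500 myeloma cells/well, 48 h drug exposure at 37C in 5% CO2, then CellTiter-Glo for 5 min at room temperature before luminescence reading.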"}
{"smiles": "Cn1cc(-c2ccc3nnc(Sc4ccc5ncccc5c4)n3n2)cn1", "Potency": "1.18 µM (active)"}
{"smiles": "O=[N+]([O-])c1ccc(Nc2ccccc2-c2ccccc2)c2nonc12", "Potency": "20.9 µM (active)"}
{"smiles": "CCCCn1c(=O)n(Cc2ccccc2F)c(=O)c2[nH]c(Cc3ccc(NC(C)=O)cc3)nc21", "viability (% of DMSO)": "95.6% (inactive)"}
{"smiles": "C[C@@H]1[C@H](O)[C@@H](C)C=CC=CC=CC=CC=CC=CC=C[C@H](O[C@@H]2O[C@H](C)[C@H](O)[C@H](N)[C@@H]2O)C[C@@H]2O[C@](O)(C[C@@H](O)C[C@@H](O)[C@H](O)CC[C@@H](O)C[C@@H](O)CC(=O)O[C@H]1C)C[C@H](O)[C@@H]2C(=O)O", "viability (% of DMSO)": "103% (inactive)"}
{"smiles": "NC(=O)c1ccc(N(C(N)=O)c2c(F)cccc2F)nc1-c1ccc(F)cc1F", "viability (% of DMSO)": "105% (inactive)"}
{"smiles": "O=C(O)C1=NC(C(=O)O)CC(C=CN2c3cc(O)c(OC4OC(CO)C(O)C(O)C4O)cc3CC2C(=O)O)=C1", "note": "(stereo unspecified)", "viability (% of DMSO)": "110% (inactive)"}
{"smiles": "COc1ccc(-c2oc3c(CC=C(C)C)c(O)cc(O)c3c(=O)c2O)cc1", "viability (% of DMSO)": "127% (inactive)"}
{"smiles": "CCCCCCOC(=O)N=C(N)c1ccc(NCc2nc3cc(C(=O)N(CCC(=O)OCC)c4ccccn4)ccc3n2C)cc1", "Potency": "7.43 µM (active)"}
{"smiles": "CN(C)CCCNC(=O)c1ccc(-c2cc(O)c3ncccc3c2)cc1", "Potency": "20.9 µM (active)"}
{"smiles": "CN(C)CCOc1cc(-c2cn[nH]c2)ccc1NC(=O)C1COc2ccccc2O1", "note": "(stereo unspecified)", "viability (% of DMSO)": "94.8% (inactive)"}
{"smiles": "CN1CC(=O)NC1=NC(=O)Nc1cccc(Cl)c1", "Potency": "5.26 µM (active)"}
{"smiles": "C[C@]12CC[C@@H]3c4ccc(O)cc4CC[C@H]3[C@H]1[C@@H](O)[C@@H](O)[C@H]2O", "viability (% of DMSO)": "91.5% (inactive)"}
{"smiles": "CCC(=O)N1CCN(c2ccc(-n3c(=O)ccc4cnc5ccc(-c6cnc7ccccc7c6)cc5c43)cc2C(F)(F)F)CC1", "Potency": "0.0187 µM (active)"}
{"smiles": "COc1ccc(CCC(=O)Nc2nc3ccc(Cl)cc3s2)cc1OC", "viability (% of DMSO)": "102% (inactive)"}
{"smiles": "CCNC(=O)Nc1ccc(Oc2ncnc(N)c2C=NOC)cc1Cl", "Potency": "4.69 µM (active)"}
{"smiles": "C[C@]12C=CC(=O)C=C1CC[C@@H]1[C@@H]2[C@@H](O)C[C@@]2(C)[C@@H]1CC[C@]2(O)C(=O)CO", "viability (% of DMSO)": "117% (inactive)"}
{"smiles": "CN1CCN(c2ncc(-c3cc(Cl)cc(Cl)c3Cl)c(N)n2)CC1", "Potency": "20.9 µM (active)"}
{"smiles": "COc1ccc(C=CC(=O)Nc2ccccc2C(=O)O)cc1OC", "viability (% of DMSO)": "108% (inactive)"}
{"smiles": "CO[C@@H]1C(N(C)C(=O)c2ccccc2)C[C@H]2O[C@]1(C)n1c3ccccc3c3c4c(c5c6ccccc6n2c5c31)C(=O)NC4=O", "note": "(stereo partly specified)", "viability (% of DMSO)": "71.7% (inactive)"}
{"smiles": "CC1CCN(c2cc(N3CCN(C)CC3)ccc2NC(=O)c2cc(C#N)c[nH]2)CC1", "viability (% of DMSO)": "125% (inactive)"}
{"assay": "Quantitative High-Throughput drug screen in 47 multiple myeloma cell lines against the NCATS MIPE library collection: KMM1_JCRB cell viability assay (AID 1918960); further: nearly all actives have a fitted effect of over 30% in size", "conditions": "KMM1 myeloma viability, CellTiter-Glo ATP luminescence, 48 h; series mostly up to 45.8 µM; viability (% of DMSO): at the top concentration", "procedure,_shortened": "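500 cells/well; MIPE 4.0 library pinned in; 48 h, 37 °C, 5% CO2; CellTiter-Glo ATP luminescence. Controls: DMSO = 100% viability, medium only = 0%.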"}
{"smiles": "NC(=O)c1ccc(N(C(N)=O)c2c(F)cccc2F)nc1-c1ccc(F)cc1F", "viability (% of DMSO)": "85.2% (inactive)"}
{"smiles": "O=C(O)C1=NC(C(=O)O)CC(C=CN2c3cc(O)c(OC4OC(CO)C(O)C(O)C4O)cc3CC2C(=O)O)=C1", "note": "(stereo unspecified)", "viability (% of DMSO)": "113% (inactive)"}
{"smiles": "CCc1cccc(CC)c1NC(=O)N1Cc2[nH]nc(NC(=O)c3ccc(N4CCN(C)CC4)cc3)c2C1", "Potency": "7.43 µM (active)"}
{"smiles": "COc1ccc(-c2oc3c(CC=C(C)C)c(O)cc(O)c3c(=O)c2O)cc1", "viability (% of DMSO)": "108% (inactive)"}
{"smiles": "NC(=O)c1nnn(Cc2cc(Cl)c(C(=O)c3ccc(Cl)cc3)c(Cl)c2)c1N", "Potency": "5.9 µM (active)"}
{"smiles": "CN(C)CCCNC(=O)c1ccc(-c2cc(O)c3ncccc3c2)cc1", "Potency": "20.9 µM (active)"}
{"smiles": "CC(=O)O[C@]1(C(C)=O)CC[C@H]2[C@@H]3C=C(Cl)C4=CC(=O)[C@@H]5C[C@H]5[C@]4(C)[C@@H]3CC[C@@]21C", "Potency": "18.7 µM (active)"}
{"smiles": "C[C@@H]1CCO[C@H]2Cn3cc(C(=O)NCc4ccc(F)cc4F)c(=O)c(O)c3C(=O)N12", "viability (% of DMSO)": "109% (inactive)"}
{"smiles": "CN1CC(=O)NC1=NC(=O)Nc1cccc(Cl)c1", "Potency": "4.69 µM (active)"}
{"smiles": "C[C@]12CC[C@@H]3c4ccc(O)cc4CC[C@H]3[C@H]1[C@@H](O)[C@@H](O)[C@H]2O", "viability (% of DMSO)": "118% (inactive)"}
{"smiles": "COc1ccc(CCC(=O)Nc2nc3ccc(Cl)cc3s2)cc1OC", "viability (% of DMSO)": "93.6% (inactive)"}
{"smiles": "CCOC(=O)[C@H]1O[C@H]1C(=O)N[C@@H](CC(C)C)C(=O)NCCC(C)C", "viability (% of DMSO)": "106% (inactive)"}
{"smiles": "CCC[C@H](Nc1nc(-c2ccc(NC(=O)NCC)c(OC)c2)ncc1C)c1cccnc1", "Potency": "0.001 µM (active)"}
{"smiles": "CCNC(=O)Nc1ccc(Oc2ncnc(N)c2C=NOC)cc1Cl", "Potency": "4.69 µM (active)"}
{"smiles": "C[C@]12C=CC(=O)C=C1CC[C@@H]1[C@@H]2[C@@H](O)C[C@@]2(C)[C@@H]1CC[C@]2(O)C(=O)CO", "Potency": "0.209 µM (active)"}
{"smiles": "CC(C)(C)c1[nH]cnc1C=c1[nH]c(=O)c(=Cc2ccccc2)[nH]c1=O", "viability (% of DMSO)": "9.71% [at 92.2 µM] (inactive)"}
{"smiles": "Nc1ccn([C@@H]2O[C@H](CO)[C@@H](O)[C@H]2O)c(=O)n1", "viability (% of DMSO)": "64.7% (inactive)"}
